# Reference: the supplement of paper PMC6555819
# Legend:
# Test in all cases: PBM binding z-score (relative to random genomic background probes); higher = stronger binding; sequences stand for … in GC…GCGATTGACAGCGTAGAATGAAGG
# [1] = test system: FXR:RXRa (NR concentration 270 nM, RXRa partner concentration 90 nM)
# Method in brief: (§1)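 Regression normalization was applied to scanned fluorescence from custom Agilent 4×180K protein-binding microarrays. Before scanning, arrays were incubated 1 h with ligand-free nuclear receptor dimers, and binding was detected with antibodies against each partner (one per run). Binding z-scores use the random background probes as reference.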
# [2] = test system: LXRa:RXRa (NR concentration 270 nM, RXRa partner concentration 90 nM)
# Method in brief: as §1
# [3] = test system: LXRa homodimer (NR concentration 270 nM)
# Method in brief: as §1
# [4] = test system: LXRb:RXRa (NR concentration 270 nM, RXRa partner concentration 90 nM)
# Method in brief: as §1
# [5] = test system: LXRb homodimer (NR concentration 270 nM)
# Method in brief: as §1
# [6] = test system: PPARa:RXRa (NR concentration 270 nM, RXRa partner concentration 90 nM)
# Method in brief: as §1
# [7] = test system: PPARg:RXRa (NR concentration 180 nM, RXRa partner concentration 90 nM)
# Method in brief: as §1
# [8] = test system: PPARg:RXRa 270nM:90nM, anti-RXR (NR concentration 270 nM, RXRa partner concentration 90 nM)
# Method in brief: as §1
# [9] = test system: PPARg:RXRa 30nM:10nM, anti-RXR (NR concentration 30 nM, RXRa partner concentration 10 nM)
# Method in brief: as §1
# [10] = test system: PPARg:RXRa 90nM:30nM, anti-RXR (NR concentration 90 nM, RXRa partner concentration 30 nM)
# Method in brief: as §1
# [11] = test system: PPARg:RXRa DBDmut IVT, anti-RXR (DBD mutation: RXRa K156A/R161A, NR concentration 270 nM, RXRa partner concentration 90 nM)
# Method in brief: as §1
# [12] = test system: PPARg:RXRa IVT, anti-PPARg (NR concentration 270 nM, RXRa partner concentration 90 nM)
# Method in brief: as §1
# [13] = test system: PPARg DBDmut:RXRa IVT, anti-PPARg (DBD mutation: PPARg1 K132A/R137A, NR concentration 270 nM, RXRa partner concentration 90 nM)
# Method in brief: as §1
# [14] = test system: PPARg DBDmut IVT, anti-PPARg (DBD mutation: PPARg1 K132A/R137A, NR concentration 270 nM)
# Method in brief: as §1
# [15] = test system: PPARg homodimer (NR concentration 180 nM)
# Method in brief: as §1
# [16] = test system: PXR:RXRa (NR concentration 270 nM, RXRa partner concentration 90 nM)
# Method in brief: as §1
# [17] = test system: PXR homodimer (NR concentration 270 nM)
# Method in brief: as §1
# [18] = test system: RARa:RXR (NR concentration 270 nM, RXRa partner concentration 90 nM)
# Method in brief: as §1
# [19] = test system: RARa homodimer (NR concentration 270 nM)
# Method in brief: as §1
# [20] = test system: RARb:RXRa (NR concentration 270 nM, RXRa partner concentration 90 nM)
# Method in brief: as §1
Sequence,PBM binding z-score [1],PBM binding z-score [2],PBM binding z-score [3],PBM binding z-score [4],PBM binding z-score [5],PBM binding z-score [6],PBM binding z-score [7],PBM binding z-score [8],PBM binding z-score [9],PBM binding z-score [10],PBM binding z-score [11],PBM binding z-score [12],PBM binding z-score [13],PBM binding z-score [14],PBM binding z-score [15],PBM binding z-score [16],PBM binding z-score [17],PBM binding z-score [18],PBM binding z-score [19],PBM binding z-score [20]
GCTGACGGGTCAAAGGTTATAGCATGAATAGAAT,7.43,5.45,0.433,5.53,-0.231,6.99,9.41,8.11,7.21,8.55,1.23,4.56,0.893,0.679,3.42,5.8,0.288,8.03,0.75,4.63
TCTGCTAGCTCAGTTGGTCAGCTAACGAGCTGCC,-1.44,-1.29,-1.01,-1.04,-0.714,-0.45,-1.22,0.0147,0.674,0.449,0.435,0.0097,-0.882,-0.216,-1.73,-0.874,-1.69,-0.998,-2.24,-0.575
ATCTCTAAGTAAAGATAGTTCAGTGAATGCAAAT,0.825,1.03,0.571,0.658,0.588,0.429,0.449,0.18,0.359,0.14,0.013,-0.072,0.975,1.08,1.3,0.808,0.715,1.08,1.41,0.426
GTAACAAGGTGAATAGGTCGTTGATGAGTAGGCG,1.22,1.04,0.00254,0.69,-0.186,2.9,2.64,2.88,1.27,2.48,3.26,3.65,0.827,0.585,1.61,1.02,0.451,2.04,0.797,2.06
CGTCAAAGTTCAAGGTAACGTTACAGAAAGCAGC,6.48,5.5,3.04,3.64,1.12,4.78,4.55,5.04,2.28,4.37,1.03,2.42,0.621,1.08,3.53,4.49,3.12,3.46,2.12,5.26
GATACAGGGTCAAGGGCAGAGTACGCGTATTGAT,6.94,4.74,0.422,4.1,0.257,5.92,6.21,5.97,2.9,4.69,2.9,4.2,0.998,0.413,2.15,4.01,0.827,4.22,0.496,4.77
TCTCGAAGGACACGAAAGGTCAGAGCTCGACATC,2.94,3.47,2.63,3.26,0.0129,3.58,1.59,3.13,3.42,3.16,2.34,1.64,0.0703,0.551,1.75,3.79,0.247,4.04,0.683,4.23
CCTAGCAGGCCATTCTGGGTCACTCAAGGCTTGA,2.69,4.53,0.0938,2.17,-0.726,2.61,0.687,1.16,-0.704,0.4,3.36,3.51,-0.645,-1.57,0.115,1.61,-0.27,1.71,-0.611,1.75
GCTGCTAGGTCAGGTTGTTCAGCTAACGGGTACG,1.07,0.82,-0.00729,0.433,-0.427,1.29,0.414,1.18,-0.403,0.471,3.24,2.3,0.0355,-0.699,0.293,0.34,-0.306,0.883,-0.985,3.15
AGAACGAGGGCTATGAGTTGATAGCACGGGTGGC,-0.355,-0.47,-0.658,-0.828,-0.486,-0.335,0.792,0.00243,-0.297,0.151,0.434,-0.14,-0.172,-1.35,-0.607,-0.351,0.0434,-0.584,0.201,-0.0296
TAGCCTAGGGCATGCGGGCCAGTATAGTGTCGGC,-0.782,-0.599,-1.01,-1.17,-1.07,-0.591,-0.378,-0.777,-1.03,-0.989,-0.968,0.354,-0.499,-1.43,-1.51,-0.802,-0.955,-0.692,-0.647,0.881
TAGCCTAGGTCATGCGAGCCAGTATAGTGTCGGC,4.25,2.95,0.265,1.8,0.134,3.6,2.35,2.43,0.259,1.24,1.99,2.77,0.571,0.0763,1.17,1.38,-0.628,2.33,-0.182,3.72
ACAGACAGGTGATGTAGGTAACTCAGGCTATCAT,-0.0766,-0.183,-0.0278,-0.28,-0.53,0.633,0.673,-0.0404,-0.31,-0.171,1.26,2.15,0.582,0.742,-0.119,-0.31,0.148,-0.0493,0.492,0.149
ACTACCAGGCCAAGTTTGGGTCACTCAAACAAAG,0.642,0.276,0.197,1.05,0.0374,1.58,0.43,0.598,-0.29,0.255,1.12,2.04,0.0556,-0.292,0.797,0.921,0.121,1.45,0.491,2
